The values below come from PubChem BioAssay.

Several values for one entry are separate records, joined by “and”; a condition that tells them apart may be missing. Identical values can stand only once. Inconclusive results are not listed. Activity calls are given as the source filed them. Unless noted, no rule for the calls is given here.

Experiment [1] can be described thus: chitosan synthesis blockers in C. neoformans – flow cytometry, Cibacron Brilliant Red staining (AID 1347148).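 Also: compound exposure lasted three days at 37 degrees C.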 As to conditions: Cryptococcus neoformans chitosan, stronger effect = lower value; at 10 µM unless noted. (In general: Flow cytometry measures light scatter and fluorescence of single cells or particles in a stream.)
Experiment [2] can be described thus: liver-stage malaria parasite load reduction – cell-based, known kinase inhibitor set, luminescence, hepatoma host viability (AID 624392).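 Also: infected cells incubated roughly two days before readout.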 To be noted: Plasmodium liver stage in hepatoma cells, luciferase luminescence, concentration not given here; liver cell % of control: measured here: host liver cell viability; parasite % of control: stronger effect = lower value.
The target in experiment [3] is Mitogen-activated protein kinase 7 (Homo sapiens) (UniProt Q13164). The experiment is described as follows: Gal4-ERK5 driven luciferase induction – cell-based, HTS, primary screen (AID 1508626;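 active = luciferase signal above three times the same-plate solvent-only control wells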;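 also: luciferase driven by Gal4-ERK5 fusion binding five Gal4 sites before minimal TATA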). As to conditions: HeLa Gal4-ERK5 transactivation, 18 h, at 5 µM, stronger effect = higher value.
Chain of Mitogen-activated protein kinase 7 (Homo sapiens) (Q13164 whole entry, looked up, the tested form may be a part): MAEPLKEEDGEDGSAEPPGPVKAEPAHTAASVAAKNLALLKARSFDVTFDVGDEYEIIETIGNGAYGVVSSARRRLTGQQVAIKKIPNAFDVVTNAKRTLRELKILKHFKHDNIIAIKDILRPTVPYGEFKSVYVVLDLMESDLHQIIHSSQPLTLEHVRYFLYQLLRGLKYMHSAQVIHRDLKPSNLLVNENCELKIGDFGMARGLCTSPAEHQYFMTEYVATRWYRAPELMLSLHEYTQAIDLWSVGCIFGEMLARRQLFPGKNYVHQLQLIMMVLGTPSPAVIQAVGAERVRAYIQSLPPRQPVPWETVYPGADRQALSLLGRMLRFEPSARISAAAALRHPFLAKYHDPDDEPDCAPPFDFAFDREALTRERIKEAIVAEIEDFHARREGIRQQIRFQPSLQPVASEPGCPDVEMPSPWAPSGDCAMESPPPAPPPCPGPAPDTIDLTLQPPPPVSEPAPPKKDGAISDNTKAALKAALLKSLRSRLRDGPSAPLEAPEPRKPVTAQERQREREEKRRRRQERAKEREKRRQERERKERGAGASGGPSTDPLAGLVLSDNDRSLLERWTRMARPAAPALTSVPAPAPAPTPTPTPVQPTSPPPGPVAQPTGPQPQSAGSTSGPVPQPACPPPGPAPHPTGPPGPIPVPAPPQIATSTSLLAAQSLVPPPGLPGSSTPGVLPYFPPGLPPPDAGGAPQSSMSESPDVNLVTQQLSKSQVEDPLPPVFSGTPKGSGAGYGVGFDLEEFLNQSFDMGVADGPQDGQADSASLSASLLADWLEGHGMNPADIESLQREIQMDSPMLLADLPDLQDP
The target of experiment [4] is ATP-dependent translocase ABCB1 (Homo sapiens) (UniProt P08183). The experiment is described as follows: P-glycoprotein substrate transport blockade – cell-based (AID 377; in the data active = fluorescence slope change above about 50%). To be noted: MDR1-expressing cells, fluorescent substrate accumulation slope; stronger effect = higher value; concentration not given here.
Chain of ATP-dependent translocase ABCB1 (Homo sapiens) (P08183 whole entry, looked up): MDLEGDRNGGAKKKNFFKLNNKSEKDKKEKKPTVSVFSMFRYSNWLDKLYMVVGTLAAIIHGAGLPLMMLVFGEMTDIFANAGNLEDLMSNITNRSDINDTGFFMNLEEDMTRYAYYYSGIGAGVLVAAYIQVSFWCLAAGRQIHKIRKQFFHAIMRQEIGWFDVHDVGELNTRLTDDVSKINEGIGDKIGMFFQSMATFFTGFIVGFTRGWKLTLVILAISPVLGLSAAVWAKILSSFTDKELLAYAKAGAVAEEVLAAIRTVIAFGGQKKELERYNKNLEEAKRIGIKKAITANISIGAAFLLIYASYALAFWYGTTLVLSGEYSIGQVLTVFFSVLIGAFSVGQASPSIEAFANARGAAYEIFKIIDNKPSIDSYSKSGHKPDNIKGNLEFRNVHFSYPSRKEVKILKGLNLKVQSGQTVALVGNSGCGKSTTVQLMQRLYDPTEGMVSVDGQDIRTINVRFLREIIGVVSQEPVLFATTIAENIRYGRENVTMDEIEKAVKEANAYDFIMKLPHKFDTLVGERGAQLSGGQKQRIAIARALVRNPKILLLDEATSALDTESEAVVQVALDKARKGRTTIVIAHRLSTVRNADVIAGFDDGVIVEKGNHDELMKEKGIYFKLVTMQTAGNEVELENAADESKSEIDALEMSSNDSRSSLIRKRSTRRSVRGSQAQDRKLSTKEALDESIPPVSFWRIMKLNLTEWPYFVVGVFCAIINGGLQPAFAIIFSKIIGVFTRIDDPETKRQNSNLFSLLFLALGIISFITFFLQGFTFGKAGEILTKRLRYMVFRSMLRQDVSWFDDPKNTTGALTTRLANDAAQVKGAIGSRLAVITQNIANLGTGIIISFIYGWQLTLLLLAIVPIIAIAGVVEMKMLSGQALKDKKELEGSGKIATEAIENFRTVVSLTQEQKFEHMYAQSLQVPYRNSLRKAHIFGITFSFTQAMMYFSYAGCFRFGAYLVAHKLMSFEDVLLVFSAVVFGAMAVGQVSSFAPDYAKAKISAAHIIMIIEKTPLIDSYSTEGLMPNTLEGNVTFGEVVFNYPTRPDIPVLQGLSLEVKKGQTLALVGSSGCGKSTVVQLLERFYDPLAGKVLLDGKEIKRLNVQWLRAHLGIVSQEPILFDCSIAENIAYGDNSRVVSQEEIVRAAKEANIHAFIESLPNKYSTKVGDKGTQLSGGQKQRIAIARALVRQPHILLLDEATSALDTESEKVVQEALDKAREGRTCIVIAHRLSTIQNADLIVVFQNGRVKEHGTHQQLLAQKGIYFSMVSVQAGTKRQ
Experiment [5] is described as follows: compounds altering viability of human ES cells (AID 493140).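 Also: cells exposed to compounds for four days before counting.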 To be noted: human embryonic stem cell survival screen; stronger effect = higher value.
Experiment [6] in a line: growth inhibition, single agents and combos, LFS_MB_2R, cell-based, cisplatin combos, synergistic combos for chromothripsis tumors (AID 1671457; in the data active = inhibition above about 80%;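 also: cells exposed to compound for four days before readout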). As to conditions: LFS_MB_2R medulloblastoma cells, stronger effect = higher value.
The nature of experiment [7]: UWB1.289_BRCA1 ovarian cancer growth, cell-based, BGB or cisplatin combinations (AID 1671459; in the data active = inhibition above about 80%). To be noted: UWB1.289 BRCA1 ovarian carcinoma, drug combinations, stronger effect = higher value.
Experiment [8] in a line: drug combination toxicity in non-malignant astrocytes – cell-based, BGB or cisplatin IC20 combos, cytotoxicity control for chromothriptic childhood tumor combination screen (AID 1671460; in the data active = inhibition above about 80%;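 also: cells exposed to compounds for 96 hours before viability readout; 0% = vehicle and 100% = killing control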). As to conditions: Human astrocytes, viability inhibition, drug combinations, at 0.5 µM, stronger effect = higher value.
The mark [9] stands for this setting: measured here: combination with cisplatin, at 0.5 µM.
The mark [10] stands for this setting: measured here: combination with cisplatin, at 5 µM.
[11] abbreviates: BGB combination, concentration series, at 5 µM.
The mark [12] stands for this setting: cisplatin combination, concentration series, at 5 µM.
The mark [13] stands for this setting: measured here: combo with BGB IC20.
The mark [14] stands for this setting: measured here: combo with cisplatin IC20.

As for `N=C(N)c1ccc2cc(OC(=O)c3ccc(N=C(N)N)cc3)ccc2c1`, the fold fluorescence in experiment [1] is 12.2 [at 143.9 µM] (inactive).

For `C=CC(=O)Nc1cc2c(Nc3ccc(F)c(Cl)c3)ncnc2cc1OCCCN1CCOCC1`, in experiment [2], the liver cell % of control was 85.5% and 77.3% and 90.4%; the parasite % of control was 36.7% (inactive) and 39.4% (inactive) and 33.2% (inactive).

With `NC(=O)c1ncn([C@@H]2O[C@H](CO)[C@@H](O)[C@H]2O)c1N`, the luciferase signal in experiment [3] is 16 AU (inactive).

Consider `Cc1ccc(Nc2nccc(N(C)c3ccc4c(C)n(C)nc4c3)n2)cc1S(N)(=O)=O`, for which, in experiment [2], the liver cell % of control was 87.8% and 92.8% and 108%; the parasite % of control is 30.2% (inactive) and 10.9% (inactive) and 16.3% (inactive).

As for `Clc1ccc(C(Cn2ccnc2)OCc2c(Cl)cccc2Cl)c(Cl)c1` (centres undefined), the fluorescence slope change in experiment [4] was 107% (active). Moreover, the survival in experiment [5] was 13.2 (inactive).

`CC1=C(C)C(=O)C(CCCCC#CCCCC#CCO)=C(C)C1=O`: the fold fluorescence in experiment [1] was 9.55 [at 153.2 µM] (inactive).

The inhibition is the drop in the measured response relative to a control, in per cent. On to `O=c1[nH]c(=O)n([C@H]2C[C@H](O)[C@@H](CO)O2)cc1C(F)(F)F`, for which the luciferase signal in experiment [3] was 36 AU (inactive). For the same molecule, the inhibition is -13.5% (inactive) in experiment [6] (at 0.5 µM); -15.3% in experiment [6] (setting [9]); -85.8% in experiment [6] (setting [10]); 3.66% in experiment [7] (setting [11]); -12.4% (inactive) in experiment [7] (at 0.5 µM); 9.54% in experiment [7] (setting [12]). Moreover, the inhibition was -1.16% (inactive) in experiment [8], 5.49% in experiment [8] (setting [13]) and -19.9% in experiment [8] (setting [14]).

As for `C#Cc1cccc(Nc2ncnc3cc(OCCOC)c(OCCOC)cc23)c1`, in experiment [2], the liver cell % of control was 94.7% and 95% and 97.1%; the parasite % of control is 281% (inactive) and 87% (inactive) and 63.1% (inactive).

In the case of `C[C@@H]1C[C@H]2[C@@H]3CCC4=CC(=O)C=C[C@]4(C)[C@@]3(Cl)[C@@H](O)C[C@]2(C)[C@@]1(OC(=O)c1ccco1)C(=O)CCl`, in experiment [4], the fluorescence slope change was 21.4% (inactive). Also, the survival in experiment [5] was 4.67 (inactive).

On to `CCOC(=O)Nc1ccc(NCc2ccc(F)cc2)nc1N`, for which the inhibition in experiment [6] (at 0.5 µM) was -26.1% (inactive); in experiment [6] (setting [9]), -30.1%; in experiment [6] (setting [10]), -38%; in experiment [7] (setting [11]), -6.96%; in experiment [7] (at 0.5 µM), -1.39% (inactive); in experiment [7] (setting [12]), 8.03%. The inhibition in experiment [8] is 3.76% (inactive); in experiment [8] (setting [13]), 6.16%; in experiment [8] (setting [14]), 13.9%.

`CC(=O)Oc1cc(C(F)(F)F)ccc1C(=O)O`: the survival in experiment [5] was 9.25 (inactive).

On to `OCCN1CCN(CC/C=C2/c3ccccc3Sc3ccc(C(F)(F)F)cc32)CC1`, for which, in experiment [4], the fluorescence slope change was 77.6% (active). The survival in experiment [5] is 3.17 (inactive).

Regarding `C(=C\c1ccccc1)/CN1CCN(C(c2ccccc2)c2ccccc2)CC1`, the fluorescence slope change in experiment [4] is 102% (active). Further, the survival in experiment [5] was 11.3 (inactive).

Take `O=c1[nH]c(=O)n([C@H]2C[C@H](O)[C@@H](CO)O2)cc1Br`: the inhibition was -21.2% (inactive) in experiment [6] (at 0.5 µM); -22.2% in experiment [6] (setting [9]); -17.4% in experiment [6] (setting [10]); 35.6% in experiment [7] (setting [11]); 9.43% (inactive) in experiment [7] (at 0.5 µM); 29% in experiment [7] (setting [12]). Besides, the results for the inhibition in experiment [8], in experiment [8] (setting [13]) and in experiment [8] (setting [14]) were 11% (inactive), 6.3% and 12.5%, respectively.

In the case of `CCCCCCCCCCCCCCC[C@H](O)[C@@H](N)CO`, the survival in experiment [5] is 80 (inactive). Further, in experiment [1], the fold fluorescence is 7.01 (inactive).

`CC(=O)N(CC(O)CO)c1c(I)c(C(=O)NCC(O)CO)c(I)c(C(=O)NCC(O)CO)c1I` (centres undefined): the survival in experiment [5] is 14.3 (inactive).
